Sampled rows, rich in hits. Any-hit rate of the full collection: about 19%.
HT1080 IDH1KD tx: HT-1080 IDH1 knockdown cell toxicity (counter line) | HT-1080 IDH1 knockdown viability, ATP luminescence, 48 h | Potency, µM (doses to about 46.1 µM), most hits filed as cytotoxic | actives 2% (n = 360,000) | AID 686971
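Luminescent ATP read-out (CellTiter-Glo, 10 min at room temperature) after 48 h compound exposure at 37 °C gave viability of IDH1-knockdown HT-1080 cells. Activity was normalised to DMSO and cell-free wells, then fitted as concentration-response curves.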
uPA surface inh: inhibitors of cell surface uPA generation. Potency, µM (series often up to 38.3 µM), hits mostly inhibitors. actives 0.31% (n = 330,000). cell surface uPA generation assay, qHTS. AID 540303; active means well fitted inhibition curve with a large enough effect; inconclusive means small, poorly fitted or top-dose-only effect; inactive means no such curve, though single readings can be large or run the other way; tested in mouse RAW 264.7 cells; further: nearly all actives have a fitted effect of over 55% in size
HT1080-NT tox: kills 2HG-producing HT-1080-NT fibrosarcoma cells; HT-1080-NT fibrosarcoma viability, CellTiter-Glo ATP luminescence, 48 h; Potency, µM (top dose mostly 46.1 µM), most hits filed as cytotoxic; actives 1.6% (n = 360,000); AID 686970;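 further: NT is the 2HG producing partner of a matched IDH1 knockdown line; nearly all actives have a fitted effect of over 55% in size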
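Compounds were tested in concentration-response format on HT-1080-NT cells for 48 hours at 37 degrees C. Cell viability came from CellTiter-Glo luminescence; curves were classified by r2, response magnitude and activity.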
TDP1 cell CPT: DT40-hTDP1 cell growth loss with CPT. chicken DT40 Tdp1-/-;hTDP1 cells + 20 nM CPT, ATP luminescence, 48 h. Potency, µM (top dose mostly 46.2 µM), hits mostly inhibitors. actives 12% (n = 420,000); further: nearly all actives have a fitted effect of over 55% in size
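Chicken DT40 Tdp1-/- cells complemented with human TDP1, 400 cells/well, exposed to compounds plus 20 nM camptothecin for at least 48 h at 37 C; viability read as ATP content by CellTiter-Glo luminescence.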
DT40 TDP1 no CPT: qHTS for Inhibitors of human tyrosyl-DNA phosphodiesterase 1 (TDP1): qHTS in cells in absence of CPT; DT40 Tdp1-/- hTDP1 cells, no CPT, ATP luminescence, 48 h; Potency, µM (titrated, usually from 46.2 µM), hits mostly inhibitors; actives 15% (n = 420,000); AID 686978, 2013; further: nearly all actives have a fitted effect of over 55% in size
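Camptothecin absent (DMSO only). Human TDP1-complemented DT40 knockout cells, 400 cells/well, 37 °C for minimum 48 hr; ATP measured via CellTiter-Glo, 30 min dark incubation, luminescence.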
IL-1B inflam inh: inhibitors of inflammasome signaling (IL-1 beta secretion) | THP-1 LPS/ATP IL-1B secretion, AlphaLISA, 16 h; hits give low values | activity change, % at 57.5 µM | actives 4.7% (n = 360,000) | AID 743279; in the data active means activity change below about -50%; inconclusive means mostly about -30% to -49%
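Secreted IL-1B measured by AlphaLISA bead assay after 16 h compound exposure of THP-1 cells; compounds (final up to 57.5 uM) added 1 h before LPS (250 ng/mL) and ATP (1.25 mM) stimulation; lower signal means less secretion.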
Numbers stand for hits; . = inactive; ? = inconclusive; / = not tested or not shown; ! = not confirmed by another sample; [ ] = remark or other dose. Unless noted, the call rests on the fitted dose curve; in most records, active means well fitted curve in the direction sought with a large enough effect; inconclusive means small, poorly fitted or top-dose-only effect, or another doubt; inactive means no such curve, though single readings can be large; an effect the other way counts as inactive or inconclusive.

SMILES	HT1080 IDH1KD tx	uPA surface inh	HT1080-NT tox	TDP1 cell CPT	DT40 TDP1 no CPT	IL-1B inflam inh
CC(C)(C)NC(=O)[C@@H]1CN(Cc2cccnc2)CCN1C[C@@H](O)C[C@@H](Cc1ccccc1)C(=O)N[C@H]1c2ccccc2C[C@H]1O	.	.	.	?	12µM!	.
COc1ccc(OCC2c3cc(OC)c(OC)cc3CCN2C(=O)C(C)C)cc1 (stereo not drawn)	.	.	.	?	23.1µM	.
O=c1c2c(nc3n1CCS3)c1cc(F)ccc1n2Cc1cc(=O)n2cc(Cl)ccc2n1	.	.	.	.	.	.
CCOC(=O)c1cc(-c2ccccc2)n(CCC(=O)Nc2ccc(C(F)(F)F)cc2)c1C	/	/	/	7.31µM	7.31µM	/
CCN(CC)S(=O)(=O)c1ccc(N2CCN(C)CC2)c(NC(=O)COc2ccc(F)cc2Cl)c1	.	.	.	?	16.4µM	.
CC1(C(=O)Nc2ccc(Cl)c(C(F)(F)F)c2)Cc2c(-c3ccc4c(c3)OCO4)ccnc2O1 (stereo not drawn)	?	/	?	?	?	.
CC(=O)NCCNc1nc2cc(-c3cscc3C)sc2c(=O)n1C	.	/	.	.	?	.
COc1cc(SC)ccc1C(=O)N1CCn2c3c(c4cc(C)ccc42)CCCC31 (stereo not drawn)	/	/	/	.	?	/
CC(C)C[C@@H](CN1CCC[C@@H]1CN1C(=S)NC[C@@H]1Cc1ccc(O)cc1)N1C[C@H](Cc2ccc(O)cc2)N(CC2CCCCC2)C1=S	?	/	23.1µM	18.4µM	16.4µM	-80.5
CCOc1ccccc1N1CCN(C(=O)c2cccc(-c3ccc(O)cc3)c2)CC1	.	.	.	16.4µM	?	?
N#C/C(=C/c1ccncc1)c1nc2ccccc2s1	.	.	.	.	.	.
O=C(Nc1ccc(S(=O)(=O)Nc2ncccn2)cc1)c1cc(=O)c2ccccc2o1	/	/	/	.	.	/
Cc1ccc(OCc2nc(-c3ccc(C(=O)N4CCN(c5ccccc5F)CC4)cc3)oc2C)cc1	/	/	/	.	.	/
Cc1cccc2cc(CN(CCN(C)C)C(=S)NCc3ccco3)c(=O)[nH]c12	.	.	.	.	?	.
Cc1cc(C)cc(S(=O)(=O)c2cn(C)c3cc(N4CCN(C)CC4)c(F)cc3c2=O)c1	.	.	.	?	?	.
CCc1ccc2[nH]c(=O)c(CN(Cc3ccc4c(c3)OCO4)C(=O)c3ccco3)cc2c1	.	.	.	23.1µM	?	.
COc1ccc(NC(=O)CN2CCN(C3c4ccccc4-c4ccccc43)CC2)c(OC)c1	.	.	.	?	26µM	.
CCOc1ccc(C2c3c(-c4cc(C)ccc4O)n[nH]c3C(=O)N2Cc2cccnc2)cc1OCC (stereo not drawn)	/	/	/	.	.	/
COc1cc(C2C(=O)N(C3CCCCCC3)CC(=O)N2CCC2=CCCCC2)ccc1OC(C)C (stereo not drawn)	/	/	/	18.4µM	20.6µM	/
Cc1ccc(NC(=O)CSc2nc3ccccc3n2CC(=O)N2CCC(C)CC2)cc1C	/	/	/	?	18µM	/
CC(=O)c1cc(-c2ccccc2)n(CCC(=O)NCc2cccs2)c1C	.	.	.	.	.	.
CC1CCN(c2ccccc2NC(=S)NC(=O)c2cccs2)CC1	?	.	?	?	?	.
COC(=O)[C@H](Cc1ccccc1)NC(=O)N1CCN(Cc2ccccc2)CC1	?	.	.	?	26µM	.
O=S1(=O)CC(N2CCCCC2)CN1C1CCCCC1 (stereo not drawn)	.	/	.	.	.	.
C=C1[C@@H]2CC[C@@H](C2)C1(C)C	/	/	/	.	.	/
SMILES	HT1080 IDH1KD tx	uPA surface inh	HT1080-NT tox	TDP1 cell CPT	DT40 TDP1 no CPT	IL-1B inflam inh
COC(=O)CCCCCCCCC(O)CN(C)C (stereo not drawn)	?	.	.	?	16.4µM	.
CC(=O)CC1c2cc(F)ccc2C=C(c2ccsc2)N1c1ccc(-c2cccnc2)cc1 (stereo not drawn)	?	/	?	?	?	.
CCCN(CCC)CCNC(=O)c1cc2c(=O)n(C)c3ccccc3c2n1C	.	.	.	?	18.4µM	-63.4
COc1cccc(CNC(=O)CSc2ncc3c(n2)-c2cc(Cl)ccc2N(C)S3(=O)=O)c1	/	/	/	21µM	?	/
CCOC(=O)c1c(C)[nH]c(C(=O)C(C)Cl)c1C (stereo not drawn)	.	.	.	?	?	-101
CCN(CC)S(=O)(=O)c1ccc2oc(Nc3ccc4c(c3)OCCO4)nc2c1	?	.	.	16µM	23µM	.
COc1ccc(S(=O)(=O)N2CCOCC2)cc1NC(=O)CSc1n[nH]c(C(C)C)n1	.	.	.	.	.	.
Cc1cccc(CSC(=N)N)c1	.	.	.	.	?	.
CCCCn1c(SCC(=O)Nc2cccc(OC)c2)nc2c(sc3ccccc32)c1=O	/	/	/	.	.	/
N#Cc1c(-c2ccc3c(c2)OCO3)csc1N	.	.	.	.	.	-60
CCOc1cc(N2CCOCC2)c(OCC)cc1NC(=O)C(NC(=O)c1ccco1)C(C)C (stereo not drawn)	.	.	.	.	12µM	.

Screening data: PubChem BioAssay, National Center for Advancing Translational Sciences (NCATS)
